According to ChEMBL document CHEMBL1157539, “Thousands of chemical starting points for antimalarial lead identification” (Nature, 2010):

How the values were obtained:
Assay type in all cases: functional
Plasmodium falciparum [1] = test: GSK_TCMDC: Inhibition of Plasmodium falciparum 3D7 in whole red blood cells, using parasite LDH activity as an index of growth. Test compounds present at 2uM
Plasmodium falciparum [2] = test: GSK_TCMDC: Inhibition of Plasmodium falciparum Dd2 in whole red blood cells, using parasite LDH activity as an index of growth. Test compounds present at 2uM
HepG2 = test: GSK_TCMDC: Percent inhibition of human HepG2 cell line. Test compounds present at 10uM.

SMILES | Inhibition (Plasmodium falciparum [1]) [%] | Inhibition (Plasmodium falciparum [2]) [%] | Inhibition (HepG2) [%]
COc1ccc(CCNc2nc(SCc3ccccc3Cl)nc3ccccc23)cc1OC | 94 | 2 | 27
O=C(Nc1cccc(C(F)(F)F)c1)c1ccc(S(=O)(=O)NC2CCN(CC3CCCCC3)CC2)cc1.O=C(O)C(F)(F)F | 83 | 0 | 25
O=C(N[C@@H](Cc1ccccc1)C(=O)NC1CCCc2ccccc21)c1ccc(O)c(-c2cccc(C(F)(F)F)c2)c1 (stereo partly drawn) | 91 | 41 | 0
CC(O)C1CCCCN1C(=O)c1cccc(-c2cccc(-c3nc4cc(F)ccc4[nH]3)c2)c1 (stereo not drawn) | 100 | 99 | 42
O=C(NCCN1CCCC1)c1cc(-c2ccc(Cl)c(O)c2)c(-c2ccncc2)o1 | 92 | 0 | 0
Br.CCCc1cc(C)ccc1OCCCON1C(N)=NC(N)=NC1(C)C | 97 | 97 | 64
CCc1ccc(NC(=O)C=NNC(=N)N)cc1.O=S(=O)(O)O | 100 | 3 | 13
CC[C@H](C)CNC(=O)c1ccc(-c2cccc(CN3CCC(N4CCCC4)CC3)c2)nc1.O=C(O)C(F)(F)F | 91 | 7 | 0
c1ccc(CN2CCC(NCc3cccc(-c4cncc5ccccc45)c3)CC2)cc1 | 92 | 11 | 29
O=C(Nc1ccc2c(c1)CCC2)c1ccc(N2CCN(c3ccncc3)CC2)cc1.O=C(O)C(F)(F)F | 100 | 75 | 72
COc1cc(CNc2ccc(N3CCCC3)cc2)cc(Cl)c1OC | 100 | 94 | 41
O=C(/C=C/c1ccc(Cl)c(Cl)c1)N1CCN(C(=O)Nc2ccc(C(F)(F)F)cc2)CC1 | 98 | 100 | 47
COC(=O)c1ccc(OCC(O)CO)cc1O (stereo not drawn) | 100 | 23 | 4
CS(=O)(=O)c1ccc(Nc2ncc(-c3ccc(S(C)(=O)=O)cc3)c(OCC(F)(F)F)n2)cc1 | 97 | 98 | 0
O=C(NCCN1CCOCC1)c1ccc(O)c(-c2cccc(C(F)(F)F)c2)c1 | 95 | 48 | 0
O=C(C=Cc1ccc(Br)cc1)N1CCC(CCN2CCC(c3c[nH]c4ccccc34)CC2)CC1 | 98 | 24 | 47
COc1ccc2c(=NN=CC=Cc3ccccc3)cc(C)[nH]c2c1 | 99 | 56 | 18
Cc1ccccc1C1CCN(C2CCC(NC(=O)/C=C/c3cc(C(F)(F)F)ccc3F)CC2)CC1 (stereo not drawn) | 100 | 45 | 56
O=c1nc(NCCCCCN2CCC(c3c[nH]c4ccccc34)CC2)[nH]cc1Cc1ccc(Cl)c(Cl)c1 | 94 | 8 | 21
COc1ccc(CCNCCCCCCNCCc2ccc(OC)c(OC)c2Cl)c(Cl)c1OC.Cl | 96 | 0 | 19
COC(=O)Nc1ccc(-c2ccc(C(=O)NC3CCN(C[C@H](O)c4ccnc5ccc(OC)cc45)CC3)cc2)c(C)c1 | 100 | 97 | 32

SMILES | Inhibition (Plasmodium falciparum [1]) [%] | Inhibition (Plasmodium falciparum [2]) [%] | Inhibition (HepG2) [%]
Cc1ccc(-n2c(Cc3cccc4ccccc34)nnc2SCCC#N)c(C)c1 | 95 | 98 | 0
Cc1cc(=NN=Cc2ccc(F)cc2)c2cc(C(F)(F)F)ccc2[nH]1 | 100 | 99 | 2
CC(C)(C)C1CC(=O)CC2C(=O)N(c3ccc(Br)cc3)C(=O)C21 (stereo not drawn) | 94 | 7 | 0
COc1cc(NC(=O)c2sc(-c3ccc(Cl)cc3)cc2NC(=O)N2CCCC2)ccc1OCCN1CCCC1 | 100 | 61 | 22
CCN(CC)CCOc1ccc(NC(=O)c2oc3ccccc3c2C=Cc2ccccc2)cc1.O=C(O)/C=C/C(=O)O | 98 | 54 | 51
Cc1ccoc1C(=O)Nc1cccc(-c2cccc(-c3nc4ccccc4[nH]3)c2)c1 | 85 | 20 | 43
CCCCCCNC(=O)C1Cc2c([nH]c3ccc(F)cc23)C2(CCN(Cc3ccccc3)CC2)N1 (stereo not drawn) | 97 | 39 | 11
CCCCCCOc1ccc(N2C(N)=NC(N)=NC2(C)C)cc1.Cl | 98 | 0 | 5
Cc1cc(NCCC(=O)NCc2cccc(F)c2)nc(Nc2ccccc2)n1.O=C(O)C(F)(F)F | 94 | 15 | 0
COc1cc2c(cc1S(=O)(=O)c1ccc(NC(=O)c3cccc(C(F)(F)F)c3)cc1)CCN(C)CC2 | 92 | 25 | 18
CC(C)c1cc(Oc2c(I)cc(CCNCc3ccccc3)cc2I)ccc1O.Cl | 95 | 54 | 42
Fc1ccc2nc(Nc3nc(-c4ccccn4)cs3)sc2c1 | 100 | 100 | 42
O=C(NCC1CC1)C1CCN(C(c2ccc(Cl)cc2)c2ccc(Cl)cc2)CC1 | 99 | 95 | 3
Cl.Clc1ccc2c(NCCNc3ccnc4cc(Cl)ccc34)ccnc2c1 | 100 | 96 | 6
COc1ccc(-c2cc(C(=O)Nc3ccc4[nH]c(-c5ccccc5)nc4c3)[nH]n2)cc1.O=C(O)C(F)(F)F | 90 | 78 | 77
O=C(Nc1cccc(CN2CCCN(Cc3ccsc3)CC2)c1)c1cc2ccccc2s1.O=C(O)C(F)(F)F | 96 | 29 | 25
CCn1c(CN2CCN(Cc3ccccc3)CC2)nc2cc(NC(=O)c3cccs3)ccc21 | 97 | 95 | 0
Cc1cc2nc(-c3cc(-c4cccc(NS(C)(=O)=O)c4)cnc3N)[nH]c2cc1C | 100 | 32 | 43
CN(C)CCCOc1ccc(CN2CC[C@H](NC(=O)c3ccc(Cl)c(Cl)c3)C2)cc1Br.O=C(O)C(F)(F)F | 100 | 34 | 11
O=C(/C=C/c1ccc(Cl)c(Cl)c1)N1CCCC(CCCN2CCC(c3c[nH]c4ccccc34)CC2)C1 (stereo not drawn) | 89 | 15 | 30
Cc1ccc(C2CCN(CCCCNC(=O)c3ccc(NC(=O)c4ccc(Cl)cc4)cc3)CC2)c(C)c1.Cl | 96 | 10 | 23

SMILES | Inhibition (Plasmodium falciparum [1]) [%] | Inhibition (Plasmodium falciparum [2]) [%] | Inhibition (HepG2) [%]
O=C(Cn1c(CCc2cccc(F)c2F)nc(=O)c2ccccc21)N(Cc1ccc(-c2ccc(C(F)(F)F)cc2)cc1)C1CCN(C2CCOCC2)CC1.O=C(O)C(O)C(O)C(=O)O | 100 | 76 | 97
CCCNCc1ccc(-c2ccc(CNC3Cc4ccccc4C3)cc2)nc1.O=C(O)C(F)(F)F | 97 | 32 | 23
CCN(c1cc(C)nc(Nc2ccc(Cl)cc2)n1)[C@H]1CCN(Cc2ccccc2)C1 | 94 | 31 | 46
Cc1cccc2nc(-c3ccc(-c4ccc(CN5CCCC5CN)cc4)cc3)[nH]c12.O=C(O)C(F)(F)F (stereo not drawn) | 99 | 65 | 28
COc1cc(Cc2cnc(N)nc2N)cc(OC)c1OCCCCC(=O)O.Cl | 88 | 0 | 0
COc1ccc(C[C@H](N)C(=O)N[C@H]2[C@@H](O)[C@H](n3cnc4c(N(C)C)ncnc43)O[C@@H]2CO)cc1.Cl | 100 | 91 | 98
CC(C)CCN1C(=O)C(NC(=O)Oc2ccccc2)C(=O)N(CC23CC4CC(CC(C4)C2)C3)c2ccccc21 (stereo not drawn) | 95 | 4 | 3
C=C(C)C1CC=C(CN2CCC(N3CCc4cc(NC(=O)c5cc(C)on5)ccc43)C2)CC1 (stereo not drawn) | 90 | 95 | 26
COc1ccc(CON2C(=N)N=C(N)NC2(C)C)cc1OC.Cl | 96 | 97 | 68
COc1ccc(-c2ccc(CNCc3ccc(F)cc3)cc2)cc1S(=O)(=O)NCCN1CCCC1.O=C(O)C(F)(F)F | 98 | 33 | 24
CCCCCCn1c(Sc2ccc(C#N)c([N+](=O)[O-])c2)nnc1-c1cc(OC)cc(OC)c1 | 95 | 41 | 35
CCN(CC)CCN(Cc1ccc(-c2ccc(C(F)(F)F)cc2)cc1)C(=O)Cn1c(CCc2cccc(F)c2F)cc(=O)c(C)c1C.O=C(O)C(O)C(O)C(=O)O | 97 | 87 | 35
CCCCCN1CCCCC(NS(=O)(=O)c2ccc(C(=O)Nc3cccc(C(F)(F)F)c3)cc2)C1.O=C(O)C(F)(F)F (stereo not drawn) | 93 | 2 | 14
Cc1cccc2nc(-c3cccc(-c4cccc(C(=O)NCCN5CCCC5)c4)c3)[nH]c12 | 100 | 75 | 21
N#Cc1cncc(-c2nc3c(N4CCC(Cc5ccccc5)CC4)cccc3n2C2CCNC2)c1.O=C(O)C(F)(F)F (stereo not drawn) | 88 | 7 | 5
COc1ccc2nccc([C@@H](O)CN3C4CCC3CC(NCc3ccc5c(n3)NC(=O)CS5)C4)c2n1.Cl (stereo partly drawn) | 99 | 11 | 0
CCN(CC)CCCC(C)Nc1ccnc2ccc(-c3ccccc3)cc12 (stereo not drawn) | 98 | 21 | 0
COc1ccccc1NC(=O)Nc1ccc(-c2cccc(-c3nc4ccccc4[nH]3)c2)cc1 | 100 | 25 | 42
COc1ccc(CN(C)CCCOc2ccc(NC(=O)c3cccc4c(=O)c5cccc(C)c5[nH]c34)cc2)cc1OC | 96 | 62 | 3
